From PubChem BioAssay
Giardia FBPA inh = inhibitors of Giardia lamblia fructose-1,6-bisphosphate aldolase | 290,000 tested, 0.71% active | Potency, µM (highest dose often 59.6 µM), most hits filed as inhibitors | purified Giardia FBPA | A8B2U2; also: nearly all actives have a fitted effect of over 55% in size
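Giardia FBPA (40 nM reagent) was preincubated 10 min at RT with compound (up to 57.5 uM final), then substrate plus GAPDH/TPI/NAD/arsenate coupling system with diaphorase/resazurin was added; resorufin fluorescence (525/598 nm) was read after 20 min.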
CHX counter = counter-screen hit for Shiga toxin inhibitors, cycloheximide. AID 2314. max response, %. 300,000 tested, 12% active. cell reporter, cycloheximide protein synthesis inhibition counterscreen; in the data active = max response mostly above about 13%, no sharp cut-off; inactive = mostly below about 14%; also: read at 38.3 µM for the half of the compounds with a filed dose
NS1 function inh = influenza NS1 inhibition. 270,000 tested, 0.4% active. AID 2326. Potency, µM (highest dose often 46.1 µM); calls by dose curve; also: actives are rising curves; nearly all actives have a fitted effect of over 50% in size
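In this qHTS, NS1 from influenza A is expressed in budding yeast, where it slows growth. Cells are switched from glucose to 2% galactose medium (pH 6.0, -URA), treated with compound, and growth recovery is read at OD600.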
LmPK inhibitor = inhibitors of Leishmania mexicana pyruvate kinase; Q27686; purified LmPK, Kinase-Glo ATP luminescence, 1 h; Potency, µM (top dose mostly 57.5 µM), usual class: inhibitors; 290,000 tested, 0.37% active; AID 1721
Target sequence (Q27686 whole entry, looked up): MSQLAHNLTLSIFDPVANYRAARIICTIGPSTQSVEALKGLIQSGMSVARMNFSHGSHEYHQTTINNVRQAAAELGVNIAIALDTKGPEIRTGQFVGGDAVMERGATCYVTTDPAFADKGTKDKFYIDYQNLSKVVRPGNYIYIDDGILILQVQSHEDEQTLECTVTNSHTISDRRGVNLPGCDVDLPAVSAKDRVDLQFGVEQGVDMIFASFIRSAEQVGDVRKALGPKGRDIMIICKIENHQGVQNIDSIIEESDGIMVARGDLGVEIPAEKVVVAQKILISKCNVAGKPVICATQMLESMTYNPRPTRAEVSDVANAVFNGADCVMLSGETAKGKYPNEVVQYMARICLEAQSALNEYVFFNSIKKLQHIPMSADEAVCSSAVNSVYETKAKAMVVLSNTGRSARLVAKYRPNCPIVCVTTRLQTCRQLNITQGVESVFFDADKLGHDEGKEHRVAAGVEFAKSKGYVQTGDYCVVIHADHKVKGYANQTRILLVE
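Pyruvate kinase activity monitored as ATP production (luciferase luminescence). Conditions: 0.1 nM enzyme, 0.5 mM PEP, 0.1 mM ADP, 1 h, RT; normalized against uninhibited and no-enzyme wells.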
Shiga toxin inh = Shiga toxin inhibition. AID 2315. 290,000 tested, 9.2% active. Vero cells, Shiga toxin protein synthesis inhibition reporter. inhibition, % at 38.7 µM; in the data active = inhibition mostly above about 28%, no sharp cut-off; inactive = mostly below about 43%
Numbers stand for hits; [ ] = dose if it differs, or a comment. This is a sample that favours compounds with a hit; in the whole collection about 14% have one here. Unless noted, calls follow the shape of the dose curve; as a rule, active = well fitted curve in the direction sought with a large enough effect; inconclusive = small, poorly fitted or top-dose-only effect, or another doubt; inactive = no such curve, though single readings can be large; an effect the other way counts as inactive or inconclusive.

How did Nc1nnc(N2CCCCC2)s1 do in these assays?
Giardia FBPA inh: inactive; CHX counter: inactive; NS1 function inh: inactive; LmPK inhibitor: inactive; Shiga toxin inh: inactive

What do the screens show for `O=C(/C=C/c1ccc(Cl)cc1Cl)n1cccn1`?
Giardia FBPA inh: inactive; CHX counter: inactive; NS1 function inh: inactive; LmPK inhibitor: inactive; Shiga toxin inh: inactive

What do the screens show for `O=C(/C=C/c1ccc(-c2ccccc2[N+](=O)[O-])o1)c1ccco1`?
Giardia FBPA inh: inconclusive; CHX counter: 37; LmPK inhibitor: inactive; Shiga toxin inh: 113

What do the screens show for `CCc1c(O)c2c(c(O)c1C(C)=O)C(=O)c1c(cc(O)c(C(=O)O)c1C(=O)O)C2=O`?
NS1 function inh: inactive

Results for COc1ccc(C2CC(c3ccc(Cl)cc3)=NN2C(=O)c2cccc([N+](=O)[O-])c2)cc1 (stereo not given) ?
Giardia FBPA inh: inactive; CHX counter: 19; NS1 function inh: inconclusive; LmPK inhibitor: inactive; Shiga toxin inh: inactive

What do the screens show for `CC(NC(=O)c1ccccc1SCC(=O)N1CCCC1)c1ccc(F)cc1` (stereo not given)?
CHX counter: inactive; NS1 function inh: inactive; LmPK inhibitor: inactive; Shiga toxin inh: inactive

Results for O=C(Nc1cc(N2CCCCC2)ncn1)c1ccc(F)cc1 ?
Giardia FBPA inh: inactive; CHX counter: 26; NS1 function inh: inactive; LmPK inhibitor: inactive; Shiga toxin inh: inactive

What do the screens show for `C=CCn1cccc(C(=O)Nc2ccc(C)c(Cl)c2)c1=O`?
Giardia FBPA inh: inactive; CHX counter: inactive; NS1 function inh: inactive; LmPK inhibitor: inactive; Shiga toxin inh: inactive

How did Cc1cc2c(s1)c1cnn(Cc3ccccc3Cl)c(=O)c1n2C do in these assays?
CHX counter: inactive; Shiga toxin inh: inactive

What do the screens show for `COc1cc(C(=O)O/N=C2\C=CC(=O)C(C)=C2)cc(OC)c1OC`?
Giardia FBPA inh: 20µM; CHX counter: 71; NS1 function inh: inactive; LmPK inhibitor: inactive; Shiga toxin inh: 101

What do the screens show for `N#C/C(=N\Nc1ccc(Cl)cc1)C(=O)c1ccccc1`?
Giardia FBPA inh: inactive; CHX counter: inactive; NS1 function inh: inactive; LmPK inhibitor: inactive; Shiga toxin inh: inactive

Results for COc1ccc(CCN2CCCC(CN(C)C(=O)c3ccoc3C)C2)cc1 (stereo not given) ?
CHX counter: 32; NS1 function inh: inactive; LmPK inhibitor: inactive; Shiga toxin inh: 40

How did CC(=O)OC1CC2C(C)(C)C(O)CCC2(C)C2CC[C@]3(C)C(=CC(=O)OC3c3ccoc3)C12C (stereo not given in full) do in these assays?
Giardia FBPA inh: inactive

What do the screens show for `COC(=O)COc1ccc(C2NC(=O)NC(c3ccccc3)=C2C(C)=O)cc1Br` (stereo not given)?
Giardia FBPA inh: inactive; CHX counter: inactive; NS1 function inh: inactive; LmPK inhibitor: inactive; Shiga toxin inh: inactive

What do the screens show for `CCOC(=O)NC(=S)Nc1ccc(C(C)(C)C)cc1`?
Giardia FBPA inh: inactive; CHX counter: 33.4; NS1 function inh: inactive; LmPK inhibitor: inactive; Shiga toxin inh: 79.9

Results for CCOc1cccc2c1OC(c1cc(OC)c(OC)c(OC)c1)N1N=C(c3ccc(C)o3)CC21 (stereo not given) ?
Giardia FBPA inh: inactive; CHX counter: 39; NS1 function inh: inactive; LmPK inhibitor: inactive; Shiga toxin inh: inactive

What do the screens show for `COc1ccc(-n2nc(C(=O)NCC(=O)N(C)Cc3ccccc3)c3ccccc3c2=O)cc1OC`?
Giardia FBPA inh: inactive; CHX counter: inactive; NS1 function inh: inactive; LmPK inhibitor: inactive; Shiga toxin inh: inactive

How did Cc1ccc(-c2cc(C(=O)N/N=C/c3c[nH]c4ccccc34)[nH]n2)cc1 do in these assays?
Giardia FBPA inh: inactive; CHX counter: 47.3; NS1 function inh: inactive; LmPK inhibitor: inactive; Shiga toxin inh: 51.3

What do the screens show for `O=C(c1c(Cl)cccc1Cl)N1CCN(c2ccccn2)CC1`?
Giardia FBPA inh: inactive; CHX counter: inactive; NS1 function inh: inactive; LmPK inhibitor: inactive; Shiga toxin inh: inactive

What do the screens show for `O=c1[nH]c(-c2ccncc2)nc2ccccc12`?
Giardia FBPA inh: inactive; CHX counter: inactive; NS1 function inh: inactive; LmPK inhibitor: inactive; Shiga toxin inh: inactive

What do the screens show for `Cc1nc(Nc2ccc(S(N)(=O)=O)cc2)sc1-c1ccccc1`?
Giardia FBPA inh: inactive; CHX counter: 31; NS1 function inh: inactive; LmPK inhibitor: inactive; Shiga toxin inh: inactive

How did Cc1ccc(C)c(C(=N)c2ccccc2Cc2ccccc2)c1 do in these assays?
NS1 function inh: inactive

Results for O=C(Nc1cc(N2CCOCC2)ncn1)c1ccc(F)cc1 ?
Giardia FBPA inh: inactive; CHX counter: 33; NS1 function inh: inactive; LmPK inhibitor: inactive; Shiga toxin inh: 75

What do the screens show for `CC(=O)c1ccc(OCc2cc(C(=O)N(C)Cc3ccccn3)no2)cc1`?
CHX counter: 62; NS1 function inh: inactive; LmPK inhibitor: inactive; Shiga toxin inh: 52

Results for CCCCc1cc2c(cn1)=C(OC(=O)CCC(=O)OC)C(C)(OC(=O)CC)C(=O)C=2 (stereo not given) ?
Giardia FBPA inh: inactive[12.9 µM]; LmPK inhibitor: inactive[11.5 µM]

What do the screens show for `CCSc1nsc(NC(=O)Nc2cccc(OC)c2)n1`?
Giardia FBPA inh: inactive; CHX counter: 28.9; NS1 function inh: inactive; LmPK inhibitor: inactive

Results for COc1ccc(-c2nnc3n2N=C(c2ccccc2OC)CS3)cc1 ?
Giardia FBPA inh: inactive; CHX counter: inactive; Shiga toxin inh: inactive

What do the screens show for `COC(=O)C1=C(C(=O)OC)[C@@H]2N(C)c3ccc(OC)cc3[C@@]23C[C@@H](C(=O)OC)N(S(=O)(=O)c2ccc4c(c2)OCCN4C)C3=N1`?
Giardia FBPA inh: inactive[12.9 µM]; LmPK inhibitor: inactive[11.5 µM]

Results for CN(C(=O)C1CCCO1)c1nnc(-c2ccccn2)s1 (stereo not given) ?
Giardia FBPA inh: inactive; CHX counter: 50; NS1 function inh: inactive; LmPK inhibitor: inactive; Shiga toxin inh: 47

How did Cc1cccc(N=C2NN=C(c3ccc4c(c3)OCCO4)CS2)c1 do in these assays?
Giardia FBPA inh: inactive; CHX counter: 27; NS1 function inh: inactive; LmPK inhibitor: inactive; Shiga toxin inh: 93

How did Cc1ccc2c(C)c(C(=O)N(C)C(C)c3ccon3)oc2c1C (stereo not given) do in these assays?
Giardia FBPA inh: inactive; CHX counter: 59.3; NS1 function inh: inactive; LmPK inhibitor: inactive; Shiga toxin inh: 83.0

How did Fc1ccc(COc2ccc(C(=S)N3CCCC3)cc2)cc1 do in these assays?
Giardia FBPA inh: inactive; CHX counter: 53.1; NS1 function inh: inactive; LmPK inhibitor: inactive; Shiga toxin inh: 58.9

Results for CC(=O)N1CCc2c(sc(NC(=O)c3ccc4c(c3)OCCO4)c2C#N)C1 ?
Giardia FBPA inh: inactive; CHX counter: 13; NS1 function inh: inactive; LmPK inhibitor: inactive; Shiga toxin inh: inactive

How did Cc1nc2nc(CCNS(=O)(=O)c3ccc(Cl)cc3)cn2nc1C do in these assays?
Giardia FBPA inh: inactive; CHX counter: inactive; NS1 function inh: inactive; LmPK inhibitor: inactive; Shiga toxin inh: inactive

How did Cn1c(=NC(=O)c2ccccc2[N+](=O)[O-])sc2cc(S(C)(=O)=O)ccc21 do in these assays?
Giardia FBPA inh: inactive; CHX counter: 64; NS1 function inh: inactive; LmPK inhibitor: inactive; Shiga toxin inh: 50

What do the screens show for `CC(C)OC(=O)CSc1nc(N)c(C#N)c(-c2cccs2)c1C#N`?
Giardia FBPA inh: inactive; CHX counter: inactive; NS1 function inh: inactive; LmPK inhibitor: inactive; Shiga toxin inh: inactive

What do the screens show for `O=C(/C(=C\c1ccccc1)c1nc2ccccc2[nH]1)c1ccc(Cl)cc1`?
Giardia FBPA inh: inactive; CHX counter: 19; NS1 function inh: inactive; LmPK inhibitor: inactive; Shiga toxin inh: 21

What do the screens show for `COc1cccc(Cn2c(=O)c(-c3ccc(F)cc3)nc3cnc(N(C)C)nc32)c1`?
Giardia FBPA inh: inactive
